Drawing on PubChem BioAssay (EPA / NIEHS), this text covers AC50 and outcome for 39 molecules.

Structures are written as SMILES. Results filed as inconclusive are left out. Some structures have more than one record in an assay (separate samples or runs), and their calls can disagree. The source made the active and inactive calls. Rule for the calls: active = hit-call score of the fitted dose curve at least 0.9, where 1 is the maximum; inconclusive = response in the unintended direction; inactive = score below 0.9.

This assay is described as follows: ACEA_AR_antagonist_AUC_viability: ACEA Biosciences xCELLigence Real-Time Cell Analysis on Androgen Receptor Antagonism for Viability (AID 2283776).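 Note: area under impedance growth curve at 80 h after dosing as viability; hits lower the growth signal relative to DMSO meaning cytotoxicity.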 Here is the method:
ACEA_AR_antagonist is a cell-based, single-readout assay that uses 22Rv1, a human prostate cancer cell line, with measurements taken at 80 hours after chemical dosing in a 384-well plate, although TO5 and TO6 (mc0.srcf) used a 96-well plate. Differences in plate size can be ignored given data normalization.ACEA_AR_80hr is one of two assay component(s) measured or calculated from the […] assay. It is designed to make measurements of real-time cell-growth kinetics, a form of growth reporter, as detected with electrical impedance signals by Real-Time Cell Electrode Sensor (RT-CES) technology.Data from the assay component ACEA_AR_antagonist_AUC_viability was analyzed in the positive analysis fitting direction relative to DMSO as the negative control and baseline of activity. Using a type of growth reporter, loss-of-signal activity can be used to understand changes in the viability. Furthermore, this assay endpoint can be referred to as a secondary readout, because this assay has produced multiple assay endpoints where this one serves a viability function. To generalize the intended target to other relatable targets, this assay endpoint is annotated to the cell cycle intended target family, where the subfamily is cytotoxicity.
The xCELLigence system Multi-E-Plate stations were used to measure the time-dependent response to chemicals. Each compound was tested in an eight-point, 1:4 serial dilution series starting at a maximum final concentration of 100 uM. A maximum starting concentration of 0.5% DMSO was present in the 100 uM chemical samples and was diluted along with the test article dilution series. The screen was performed in biological duplicate using two separate, 96-well, E-Plates 96 for each dilution series (n = 2). Positive controls (MG132 and testosterone) and a negative control (assay media) were tested in quadruplicate on each testing plate. Then, 0.5% and 0.125% DMSO were tested in duplicates in each plate to serve as solvent controls for the 2 highest concentrations of testing compounds: 100 uM and 25 uM. Reference compounds were tested with 8 concentrations with 1:5 serial dilutions. All screening was carried out by ACEA Biosciences, Inc. (San Diego, CA). 22Rv1 cells purchased from ATCC were maintained in media supplemented with 10% fetal bovine serum (FBS). Before screening, 22Rv1 cells were preconditioned in assay medium. Cells were then detached and seeded in E-Plates 96 in assay medium. After overnight monitoring of growth once every hour, compounds were added to […] cells and remained in the medium until the end of the experiment. Cellular responses were then recorded once every 5 min for the first 5 h, and once every hour for an additional 100 h.
By AC50 is commonly meant the midpoint of the concentration-response curve, whichever way the signal moves. For `N#Cc1cc(Br)c(O)c(Br)c1`, the AC50 is 52.1 µM (active).

Take `COC(=O)c1ccccc1C(=O)OC`: the molecule was classed as inactive.

On to `CNC(=O)ON=CC(C)(C)SC`, for which the result was inactive.

For the molecule `CCCCOC(=O)c1ccccc1C(=O)OCCCC`, the AC50 is 66.1 µM (active).

With `CCc1nn(C)c(C(=O)NCc2ccc(C(C)(C)C)cc2)c1Cl`, the AC50 was 19.4 µM (active).

On to `C=CC1(C)OC(=O)N(c2cc(Cl)cc(Cl)c2)C1=O` (stereo not given), for which the half-maximal activity concentration (AC50) is 83.7 µM (active).

Turning to `COC(=O)C=C(C)OP(=O)(OC)OC`, the AC50 was 19 µM (active).

`CCOP(=S)(OCC)SCn1c(=O)oc2cc(Cl)ccc21`: the AC50 was 76.9 µM (active).

As to `CC(Oc1ccc(Cl)cc1Cl)C(=O)O` (stereo not given), the call was inactive.

Take `Oc1ccccc1-c1ccccc1`: the AC50 was 48.6 µM (active).

`CON(C)C(=O)Nc1ccc(Cl)c(Cl)c1`: the AC50 was 15.8 µM (active) and the molecule was called inactive.

For `CCCCNC(=O)n1c(NC(=O)OC)nc2ccccc21`, the AC50 was 61.6 µM (active).

As for `OC(c1ccc(Cl)cc1)(c1cncnc1)c1ccccc1Cl` (stereo not given), the AC50 was 67.8 µM (active).

Take `COC(=O)C(C)Oc1ccc(Oc2ccc(Cl)cc2Cl)cc1` (stereo not given): the AC50 was 50 µM (active).

Consider `CCCCNC(=O)OCC#CI`, for which the AC50 was 13.9 µM (active).

With `C=CCC1=C(C)[C@@H](OC(=O)[C@@H]2[C@@H](C=C(C)C)C2(C)C)CC1=O`, the AC50 was 61.3 µM (active).

As for `CCCCC(CC)COC(=O)c1ccccc1C(=O)OCC(CC)CCCC` (stereo not given), the AC50 was 61.8 µM (active).

Regarding `O=C(O)c1nc(Cl)ccc1Cl`, the call was inactive.

Take `CCOC(=O)CC(SP(=S)(OC)OC)C(=O)OCC` (stereo not given): the AC50 was 85.1 µM (active).

`N#Cc1nn(-c2c(Cl)cc(C(F)(F)F)cc2Cl)c(N)c1S(=O)C(F)(F)F` (stereo not given): the AC50 was 31.2 µM (active).

In the case of `CCCC1COC(Cn2cncn2)(c2ccc(Cl)cc2Cl)O1` (stereo not given), the AC50 was 74.8 µM (active).

Take `Cc1c(F)c(F)c(COC(=O)C2C(/C=C(\Cl)C(F)(F)F)C2(C)C)c(F)c1F` (stereo not given): the AC50 was 30.6 µM (active).

As for `C=CCC1=C(C)C(OC(=O)C2C(C=C(C)C)C2(C)C)CC1=O` (stereo not given), the AC50 was 52.5 µM (active).

`CCNc1nc(Cl)nc(NCC)n1`: the molecule was classed as inactive.

Regarding `CC(C)Oc1cc(-n2nc(C(C)(C)C)oc2=O)c(Cl)cc1Cl`, the AC50 is 50 µM (active).

With `CO/C=C(/C(=O)OC)c1ccccc1Oc1cc(Oc2ccccc2C#N)ncn1`, the AC50 is 45.3 µM (active).

Turning to `COc1ccc(C(c2ccc(OC)cc2)C(Cl)(Cl)Cl)cc1`, the AC50 was 76.7 µM (active).

As for `CCNc1nc(Cl)nc(NC(C)C)n1`, the molecule was classed as inactive.

As for `CC1=C(C(=O)Nc2ccccc2)SCCO1`, the molecule was classed as inactive.

With `Cc1ccc(-c2c(Cl)nc(C#N)n2S(=O)(=O)N(C)C)cc1`, the AC50 is 16.1 µM (active).

As to `C#CCOS(=O)OC1CCCCC1Oc1ccc(C(C)(C)C)cc1` (stereo not given), the AC50 was 21.7 µM (active).

For `Cc1cc(Cl)ccc1OCC(=O)O`, the molecule was called inactive.

Turning to `CN(C)C(=S)SSC(=S)N(C)C`, the AC50 was 22.6 µM (active).

For `N#CC(CCc1ccc(Cl)cc1)(Cn1cncn1)c1ccccc1` (stereo not given), the AC50 was 25.7 µM (active).

Turning to `CNC(=S)S`, the outcome was inactive.

On to `CC(C)(C)c1ccc(CSc2cnn(C(C)(C)C)c(=O)c2Cl)cc1`, for which the half-maximal activity concentration (AC50) was 26.9 µM (active).

On to `COc1cnc(OC)n2nc(NS(=O)(=O)c3c(OCC(F)F)cccc3C(F)(F)F)nc12`, for which the molecule was called inactive.

For `COC(=O)N(OC)c1ccccc1COc1ccn(-c2ccc(Cl)cc2)n1`, the half-maximal activity concentration (AC50) is 26.8 µM (active).

As to `CCON=C(CC)C1=C(O)CC(c2c(C)cc(C)cc2C)CC1=O` (stereo not given), the call was inactive.
